Compound activity: PubChem, National Center for Advancing Translational Sciences (NCATS)
Six1-Eya2 blk: qHTS Assay for Inhibitors of the Six1/Eya2 Interaction. AlphaScreen GST-Six1/His-Eya2 binding, biochemical; active compounds read low. activity change, % (no concentration beside the values). hit rate 0.56% among 360,000; in the data active means activity change below about -65%; inconclusive means mostly about -30% to -63%
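Compounds are tested against tagged Six1 and Eya2 proteins bridged by glutathione donor and nickel acceptor beads; after a one-hour incubation at 37 °C without light, AlphaScreen emission is recorded.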
JMJD2A Tudor: qHTS Assay for Inhibitors of JMJD2A-Tudor Domain; Lysine-specific demethylase 4A (Homo sapiens), O75164; AID 504339, 2011; Potency, µM (top dose mostly 114 µM), hits mostly inhibitors; hit rate 4.4% among 390,000; AlphaScreen JMJD2A-Tudor / H3K4me3 peptide binding; further: nearly all actives have a fitted effect of over 50% in size
Target sequence (O75164 whole entry, looked up, the tested form may be a part): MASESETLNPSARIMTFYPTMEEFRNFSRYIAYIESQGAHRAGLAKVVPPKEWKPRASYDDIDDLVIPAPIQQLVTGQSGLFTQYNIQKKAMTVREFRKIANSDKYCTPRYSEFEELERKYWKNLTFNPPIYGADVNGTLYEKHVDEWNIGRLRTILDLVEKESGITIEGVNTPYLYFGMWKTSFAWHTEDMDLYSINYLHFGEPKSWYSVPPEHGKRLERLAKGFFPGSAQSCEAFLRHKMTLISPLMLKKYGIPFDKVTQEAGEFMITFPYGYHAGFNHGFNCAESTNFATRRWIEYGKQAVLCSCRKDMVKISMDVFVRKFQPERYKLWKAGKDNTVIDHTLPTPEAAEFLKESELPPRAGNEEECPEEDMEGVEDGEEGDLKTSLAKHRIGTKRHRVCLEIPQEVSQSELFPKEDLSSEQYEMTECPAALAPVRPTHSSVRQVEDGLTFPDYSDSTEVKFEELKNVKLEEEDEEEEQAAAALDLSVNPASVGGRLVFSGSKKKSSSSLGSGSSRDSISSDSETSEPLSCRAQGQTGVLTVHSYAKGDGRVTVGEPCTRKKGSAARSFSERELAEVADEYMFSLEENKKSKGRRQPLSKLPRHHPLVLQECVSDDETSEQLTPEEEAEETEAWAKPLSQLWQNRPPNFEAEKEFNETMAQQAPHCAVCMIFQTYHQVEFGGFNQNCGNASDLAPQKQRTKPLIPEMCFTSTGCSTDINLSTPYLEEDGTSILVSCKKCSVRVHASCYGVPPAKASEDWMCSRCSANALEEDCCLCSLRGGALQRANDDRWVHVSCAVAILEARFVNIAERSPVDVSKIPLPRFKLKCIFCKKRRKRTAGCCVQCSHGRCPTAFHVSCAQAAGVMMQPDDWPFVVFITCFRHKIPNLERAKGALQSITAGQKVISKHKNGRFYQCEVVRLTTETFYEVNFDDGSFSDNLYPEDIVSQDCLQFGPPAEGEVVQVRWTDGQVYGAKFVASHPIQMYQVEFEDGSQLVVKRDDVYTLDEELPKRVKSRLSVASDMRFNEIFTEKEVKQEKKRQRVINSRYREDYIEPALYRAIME
CtBP-E1A blk: qHTS Assay for Inhibitors of the CtBP/E1A Interaction. activity change, % (concentration not given with the values). hit rate 0.49% among 340,000. CtBP / adenovirus E1A interaction (AlphaScreen). AlphaScreen GST-E1A/His-CtBP binding, 1536-well; active compounds read low; in the data active means activity change below about -65%; inconclusive means mostly about -30% to -63%
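In 5 uL wells, 23 nL compound meets equimolar GST-E1A and His-CtBP (5X stock 125 nM each) for 2 h, 37 °C. Beads (5X, 50 ug/mL) then 1 h, 37 °C, dark.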
BAZ2B inh: qHTS Assay for Inhibitors of BAZ2B. hit rate 4.4% among 360,000. Bromodomain adjacent to zinc finger domain protein 2B (Homo sapiens), Q9UIF8. AlphaScreen BAZ2B-H3K14Ac peptide displacement. Potency, µM (series often up to 114 µM), most hits filed as inhibitors; further: nearly all actives have a fitted effect of over 60% in size
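In this displacement format the biotinylated H3(5-23) peptide acetylated at Lys14 serves as ligand at 50 nM, with BAZ2B at 50 nM in PBS pH 7.4 containing 0.01% Tween-20. Donor and acceptor beads are 10 ug/mL final.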
G9a inh: qHTS Assay for Inhibitors of Histone Lysine Methyltransferase G9a | hit rate 8.8% among 350,000 | Potency, µM (series often up to 102 µM), usual class: inhibitors | AID 504332, 2011 | Histone-lysine N-methyltransferase EHMT2 (Homo sapiens), Q96KQ7 | G9a H3K9 monomethylation, AlphaScreen, 2 h; further: nearly all actives have a fitted effect of over 75% in size
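Signal arises when biotinylated H3K9 peptide, once monomethylated, bridges streptavidin donor and antibody-captured acceptor beads. Enzyme at 20 nM was preincubated 15 min with test compounds; peptide 500 nM and SAM 20 uM then reacted for 2 h.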
HP1b chromo inh: HTS for Inhibitors of HP1-beta Chromodomain Interactions with Methylated Histone Tails. Potency, µM (doses to about 114 µM), hits mostly inhibitors. hit rate 0.56% among 390,000. Chromobox protein homolog 1 (Homo sapiens), P83916. AlphaScreen HP1-beta / biotin-H3K9me3 peptide binding; further: nearly all actives have a fitted effect of over 70% in size
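HP1-beta protein (50 nM final) preincubated 30 min at room temperature with biotinylated H3(1-18)K9me3 peptide (50 nM) in PBS pH 7.4, 0.01% Tween-20, then compound added for 30 min. AlphaScreen streptavidin donor/nickel chelate acceptor beads (10 ug/mL final), 30 min dark, luminescence read.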
Of the large screens only hits and unclear results are named; the others gave an inactive call; ! = a repeat was not active. A selection: hits, their analogues and other compounds. The true share with any hit is near 10%. Unless noted, the call rests on the fitted dose curve; in most records, active means well fitted inhibition curve with a large enough effect; inconclusive means small, poorly fitted or top-dose-only effect; inactive means no such curve, though single readings can be large or run the other way.

CCOC(=O)c1c(NC(=O)C2COc3ccccc3O2)sc2c1CC(C)(C)NC2(C)C (stereo not drawn)	BAZ2B inh inconclusive, G9a inh 56µM
CC1(C)OC(=O)C(=CNCC(O)c2ccccc2)C(=O)O1 (stereo not drawn)	none
CCOc1ccccc1CNC(=O)c1cn(-c2ccc(OC)cc2)c(=O)c2ccccc12	BAZ2B inh inconclusive, G9a inh inconclusive (no result: Six1-Eya2 blk, CtBP-E1A blk)
Cc1ccccc1Nc1c(-c2ccccn2)nc2c(C)cccn12	JMJD2A Tudor 40µM, CtBP-E1A blk inconclusive, BAZ2B inh 14µM, G9a inh 45µM, HP1b chromo inh inconclusive
COc1ccc(C(=O)NCC(=O)OCC(=O)N(C)c2ccccc2)cc1	none
C(#Cc1ccccc1)CN1CCOCC1	none
CCOc1ccc(N2C(=O)CC(SCCN)C2=O)cc1 (stereo not drawn)	G9a inh 18µM
COc1ccc2nc(-c3ccccn3)[nH]c2c1	BAZ2B inh inconclusive, G9a inh 35.5µM
COc1ccc(CNC(=O)c2cnc3sc4cc(OC)ccc4n3c2=O)cc1	none (no result: Six1-Eya2 blk, CtBP-E1A blk)
COCCNC(=O)CSc1nc(-c2ccc(F)cc2)[nH]c1-c1ccc(Cl)cc1	BAZ2B inh inconclusive (no result: Six1-Eya2 blk, CtBP-E1A blk)
CCOC(=O)c1sc(NC(=O)c2cc(-c3ccccc3C)nc3ccccc23)c(C#N)c1C	G9a inh 1.6µM, HP1b chromo inh 6.3µM
CCOC(=O)c1c(NC(=O)c2ccc(C)cc2)sc2c1CC(C)(C)NC2(C)C	none (no result: Six1-Eya2 blk, JMJD2A Tudor, CtBP-E1A blk, HP1b chromo inh)
COCCn1nnnc1C(C(C)C)N1CCN(C(=O)c2ccco2)CC1 (stereo not drawn)	JMJD2A Tudor 45µM
CCCCN(C(=O)c1ccc2c(c1)OCCO2)c1c(N)n(CC(C)C)c(=O)[nH]c1=O	G9a inh 45µM
c1ccc(Sc2cccc3ccccc23)c(CNC2=NCCN2)c1	JMJD2A Tudor 32µM, BAZ2B inh inconclusive, G9a inh 16µM
O=C(O)CCc1cc(F)c(S(=O)(=O)N2CCN(S(=O)(=O)c3ccc4c(c3)OCCO4)CC2)cc1F	none (no result: Six1-Eya2 blk, CtBP-E1A blk, BAZ2B inh, G9a inh, HP1b chromo inh)
O=C(COC(=O)/C=C/c1ccco1)NCc1ccco1	JMJD2A Tudor 79.4µM, BAZ2B inh 44.7µM, G9a inh 31.6µM (no result: CtBP-E1A blk)
CCOc1ccc(S(=O)(=O)N2CCN(c3nc(-c4ccccc4)nc4ccccc34)CC2)cc1OCC	none (no result: Six1-Eya2 blk, CtBP-E1A blk, BAZ2B inh, G9a inh)
O=C(CSc1ccc2ccccc2n1)c1ccc2c(c1)OCO2	none
COc1ccc(-c2cc(C)no2)cc1S(=O)(=O)N1CCN(c2ccc(C(C)=O)cc2)CC1	none (no result: Six1-Eya2 blk, CtBP-E1A blk)
CCOC(=O)c1sc(S(C)=O)c2c1CCc1conc1-2 (stereo not drawn)	G9a inh 31.6µM (no result: CtBP-E1A blk)
O=C(CSc1nc(NS(=O)(=O)c2ccccc2)cc(=O)[nH]1)Nc1ccc(F)cc1	Six1-Eya2 blk inconclusive, JMJD2A Tudor 56µM, BAZ2B inh inconclusive
Cc1cc(C(=O)O)ccc1N/C=C1\CCCC(C)C1=O (stereo not drawn)	G9a inh inconclusive
COc1ccc(C2C(C#N)=C(N)N(c3cccnc3)C3=C2C(=O)CC(C)(C)C3)cc1OC (stereo not drawn)	G9a inh 35µM
CN(C)c1ccc(N=Nc2ccccc2C(=O)OCC(=O)N2CCCC2)cc1	Six1-Eya2 blk inconclusive, JMJD2A Tudor 56µM, BAZ2B inh 40µM, G9a inh 25µM, HP1b chromo inh inconclusive
CCCN(CCC)CCCNC(=O)c1cc2c(=O)n(C)c3ccccc3c2s1	none (no result: Six1-Eya2 blk, CtBP-E1A blk, BAZ2B inh)
CCc1ccc(N(C(=O)CNC(=O)c2ccco2)C(C(=O)NC2CCCC2)c2cccnc2)cc1 (stereo not drawn)	JMJD2A Tudor 50µM
CCOC(=O)COn1c(-c2cccc(Cl)c2)nc2ccc([N+](=O)[O-])cc21	G9a inh 50µM
S=C(Nc1ccc2c(c1)OCO2)Nc1ccc2c(c1)OCO2	BAZ2B inh inconclusive, G9a inh inconclusive, HP1b chromo inh inconclusive
O=C(O)c1c2c(nc3ccc(S(=O)(=O)N4CCC(C(=O)NCc5ccccc5)CC4)cc13)CCCC2	Six1-Eya2 blk -73 (no result: JMJD2A Tudor, BAZ2B inh, G9a inh, HP1b chromo inh)
CCc1ccc(NC(=O)N2c3ccccc3Sc3ccccc32)cc1	none (no result: Six1-Eya2 blk, CtBP-E1A blk)
Cc1nc2sc(C(c3ccco3)N3CCN(c4ccc(F)cc4)CC3)c(O)n2n1 (stereo not drawn)	BAZ2B inh inconclusive (no result: G9a inh)
N#C/C(=C\c1ccc(OCc2ccccc2)cc1)C(N)=O	JMJD2A Tudor 14µM, HP1b chromo inh inconclusive
C=CCn1c(-c2cc3c(s2)CCC(CC)C3)n[nH]c1=S (stereo not drawn)	JMJD2A Tudor inconclusive, G9a inh 11µM
Cc1ccc(SCC(=O)N(C)C2CCS(=O)(=O)C2)cc1 (stereo not drawn)	none
COc1cccc2cc(C(=O)C3=C(O)C(=O)N(CCN4CCOCC4)C3c3cccs3)oc12 (stereo not drawn)	JMJD2A Tudor 79µM
OC(c1ccc(F)cc1)c1nc(-c2csc3ccccc23)cs1 (stereo not drawn)	none (no result: JMJD2A Tudor, BAZ2B inh, G9a inh, HP1b chromo inh)
N#Cc1c(N)oc(-c2cccs2)c1-c1cccs1	JMJD2A Tudor inconclusive, G9a inh 13µM
O=C(CCN1C(=O)/C(=C/c2ccccc2)SC1=S)NNC(=O)c1ccncc1	none
CCOc1ccc(C(O)(c2ccccc2)C(CN2CCCC2)c2ccccc2)cc1 (stereo not drawn)	JMJD2A Tudor 14µM
Cc1ccc(Cn2c(=O)c3c(nc4n3CCN4c3cc(C)cc(C)c3)n(C)c2=O)cc1	none (no result: Six1-Eya2 blk, CtBP-E1A blk)
O=C(O)CCn1c(CO)nc2ccccc21	BAZ2B inh 56.2µM
CCCCC(=O)NC(c1ccc(Cl)cc1Cl)c1ccc2cccnc2c1O (stereo not drawn)	JMJD2A Tudor inconclusive, CtBP-E1A blk inconclusive, BAZ2B inh inconclusive (no result: G9a inh)
COc1cccc(C2C(C(=O)c3ccc(C)o3)=C(O)C(=O)N2CCN2CCOCC2)c1OC (stereo not drawn)	JMJD2A Tudor inconclusive (no result: G9a inh)
COc1ccc(CN=Cc2c(C(F)(F)F)[nH][nH]c2=O)cc1	JMJD2A Tudor 79µM
